Assay results as given in PubChem BioAssay (NCATS).
Values joined by “and” are separate entries in the source; they are usually repeats but may differ in a detail not shown here. Identical values can stand only once. Records with an inconclusive call do not appear. Active and inactive are the calls of the source. Calls come from the whole dose curve; as a rule, active = well fitted curve in the direction sought with a large enough effect; inconclusive = small, poorly fitted or top-dose-only effect, or another doubt; inactive = no such curve, though single readings can be large; an effect the other way counts as inactive or inconclusive.

Key:
[1] = test system: CRL-7250; assay: Cytotoxic Profiling of Annotated Libraries Using Quantitative High-Throughput Screening (AID 1296008); conditions: Five cell lines viability, CellTiter-Glo ATP luminescence, 48-72 h; max response: active compounds read low; note: nearly all actives have a fitted effect of over 60% in size
Outline: (§1)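 Cytotoxicity was measured as CellTiter-Glo ATP luminescence, read after 10 min at room temperature. Compound treatment of the cells lasted 48 or 72 hr at 37 degrees Celsius in a qHTS format.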

[2] = test system: HaCat; assay: as above; conditions: Five cell lines viability, CellTiter-Glo ATP luminescence, 48-72 h; max response: active compounds read low
Outline: as §1

[3] = test system: KB-3-1; assay: as above; conditions: Five cell lines viability, CellTiter-Glo ATP luminescence, 48-72 h; max response: active compounds read low
Outline: as §1

[4] = test system: MKL-1; assay: qHTS assay to identify novel small-molecules to repurpose for Merkel cell carcinoma treatment (AID 1296009); conditions: MCC and control cell lines, CellTiter-Glo viability, 72 h; series mostly up to 46 µM; note: nearly all actives have a fitted effect of over 60% in size
Outline: (§2)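 After compound transfer in DMSO, plates were kept 72 hr at 37 degree celsius. Luminescent ATP signal from CellTiter-Glo served as viability measure, normalized against DMSO and no-cell controls.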

[5] = test system: MKL-2; assay: as above; conditions: MCC and control cell lines, CellTiter-Glo viability, 72 h; series mostly up to 46 µM
Outline: as §2

[6] = test system: UISO; assay: as above; conditions: MCC and control cell lines, CellTiter-Glo viability, 72 h; series mostly up to 46 µM
Outline: as §2

[7] = test system: WaGa; assay: as above; conditions: MCC and control cell lines, CellTiter-Glo viability, 72 h; series mostly up to 46 µM
Outline: as §2

[8] = test system: C33A; assay: Primary qHTS to identify gynecologic anti-cancer compounds using libraries of approved drugs and bioactive compounds (AID 1345084); conditions: Gynecologic cancer cell panel viability, ATPlite luminescence, 48 h; series mostly up to 57.5 µM; note: nearly all actives have a fitted effect of over 55% in size
Outline: (§3)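 Measured: luminescence after ATPlite addition (15 min, RT). Exposure: 48 h, 37 C, 5% CO2.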

[9] = test system: CASKI; assay: as above; conditions: Gynecologic cancer cell panel viability, ATPlite luminescence, 48 h; series mostly up to 57.5 µM
Outline: as §3

[10] = test system: Es-2; assay: as above; conditions: Gynecologic cancer cell panel viability, ATPlite luminescence, 48 h; series mostly up to 57.5 µM
Outline: as §3

[11] = test system: HeLa; assay: as above; conditions: Gynecologic cancer cell panel viability, ATPlite luminescence, 48 h; series mostly up to 57.5 µM
Outline: as §3

[12] = test system: NIH3T3; assay: Cytotoxic Profiling of Annotated Libraries Using Quantitative High-Throughput Screening (AID 1296008); conditions: Five cell lines viability, CellTiter-Glo ATP luminescence, 48-72 h; max response: active compounds read low; note: nearly all actives have a fitted effect of over 60% in size
Outline: as §1

[13] = test system: Hek293T; assay: Primary qHTS to identify gynecologic anti-cancer compounds using libraries of approved drugs and bioactive compounds (AID 1345084); conditions: Gynecologic cancer cell panel viability, ATPlite luminescence, 48 h, control line for the selectivity index; series mostly up to 57.5 µM; note: nearly all actives have a fitted effect of over 55% in size
Outline: as §3

[14] = test system: MCC-13; assay: qHTS assay to identify novel small-molecules to repurpose for Merkel cell carcinoma treatment (AID 1296009); conditions: MCC and control cell lines, CellTiter-Glo viability, 72 h; series mostly up to 46 µM; note: nearly all actives have a fitted effect of over 60% in size
Outline: as §2

[15] = test system: MCC-26; assay: as above; conditions: MCC and control cell lines, CellTiter-Glo viability, 72 h; series mostly up to 46 µM
Outline: as §2

[16] = test system: CAOV3; assay: Primary qHTS to identify gynecologic anti-cancer compounds using libraries of approved drugs and bioactive compounds (AID 1345084); conditions: Gynecologic cancer cell panel viability, ATPlite luminescence, 48 h; series mostly up to 57.5 µM; note: nearly all actives have a fitted effect of over 55% in size
Outline: as §3

[17] = test system: HEK293; assay: Cytotoxic Profiling of Annotated Libraries Using Quantitative High-Throughput Screening (AID 1296008); conditions: Five cell lines viability, CellTiter-Glo ATP luminescence, 48-72 h; max response: active compounds read low; note: nearly all actives have a fitted effect of over 60% in size
Outline: as §1

[18] = test system: HACAT; assay: qHTS assay to identify novel small-molecules to repurpose for Merkel cell carcinoma treatment (AID 1296009); conditions: MCC and control cell lines, CellTiter-Glo viability, 72 h; series mostly up to 44.8 µM; note: nearly all actives have a fitted effect of over 60% in size
Outline: as §2

[19] = test system: HEK293T; assay: as above; conditions: MCC and control cell lines, CellTiter-Glo viability, 72 h; at 44.8 µM (top of the series) unless noted
Outline: as §2

[20] = test system: NIH3T3; assay: as above; conditions: MCC and control cell lines, CellTiter-Glo viability, 72 h; at 44.8 µM (top of the series) unless noted
Outline: as §2
% is set by controls: 0 for no effect and ±100 for the full control effect; potency is the fitted concentration of half-maximal effect.

Nc1ccccc1NC(=O)c1ccc(CNC(=O)OCc2cccnc2)cc1
inactive: Potency [9]
active: Potency [1] 9.2 µM | Potency [2] 13.2 µM and 5.17 µM | Potency [3] 9.35 µM and 7.31 µM | Potency [4] 2.35 µM | Potency [5] 0.296 µM | Potency [6] 2.35 µM | Potency [7] 0.296 µM | Potency [8] 17.8 µM | Potency [10] 11.2 µM | Potency [11] 10 µM

CC(C)(O)c1cc2nc(-c3cnc(N)nc3)nc(N3CCOCC3)c2s1
inactive: Potency [5]
active: Potency [1] 148 nM and 731 nM | Potency [2] 264 nM and 1.64 µM | Potency [12] 0.418 µM | Potency [8] 3.55 µM | Potency [11] 3.98 µM | Potency [13] 2 µM

CC[C@@]1(O)C(=O)OCc2c1cc1n(c2=O)Cc2cc3cc(O)ccc3nc2-1
active: Potency [1] 1.3 µM and 1.48 µM | Potency [2] 116 nM and 743 nM | Potency [3] 517 nM and 1.05 µM | Potency [12] 1.46 µM and 662 nM | Potency [14] 0.118 µM | Potency [15] 0.132 µM | Potency [4] 0.0372 µM | Potency [5] 0.264 µM | Potency [6] 0.0743 µM | Potency [7] 0.0187 µM | Potency [8] 0.794 µM | Potency [16] 0.355 µM | Potency [9] 0.398 µM | Potency [10] 0.355 µM | Potency [13] 1.26 µM

CN1CCC(CNc2ccc3ncc(-c4cccc(OC(F)(F)F)c4)n3n2)CC1
inactive: Potency [14] | Potency [15] | Potency [5] | Potency [7] | Potency [8] | Potency [10] | Potency [11] | Potency [13]
active: Potency [1] 4.69 µM | Potency [2] 13.2 µM and 16.4 µM | Potency [3] 20.9 µM

CNC(=O)c1cc(Oc2ccc(NC(=O)Nc3cc(C(C)(C)C)nn3-c3ccc4ncccc4c3)c(F)c2)ccn1
active: Potency [1] 13.2 µM and 18.4 µM | Potency [2] 7310 nM | Potency [3] 9.35 µM and 5.17 µM | Potency [12] 2.96 µM
inactive: Potency [14] | Potency [4] | Potency [5] | Potency [7]

Nc1ncnc2c1c(-c1cccc(OCc3ccccc3)c1)cn2C1CC(CN2CCCC2)C1 (stereo not drawn)
inactive: max response [2] -11.4% | outcome [2] | Potency [18] | Potency [14] | Potency [8] | Potency [10]
active: Potency [17] 13.2 µM and 5.17 µM | Potency [3] 18.7 µM | Potency [12] 14.8 µM and 16.4 µM | Potency [6] 10.5 µM

CCc1cc2c(cc1N1CCC(N3CCOCC3)CC1)C(C)(C)c1[nH]c3cc(C#N)ccc3c1C2=O
inactive: max response [1] -36.8% and 0.704% | max response [2] -16.1% and -0.553% | max response [3] -32% and 1.82% | max response [12] -45.1% and -2.9% | Potency [14] | Potency [15] | Potency [4] | Potency [6] | Potency [7] | Potency [8] | Potency [9] | Potency [10] | Potency [11] | Potency [13]

CC1COC2(CCN(c3nc(=O)c4cc(C(F)(F)F)cc([N+](=O)[O-])c4s3)CC2)O1 (stereo not drawn)
inactive: outcome [1] | max response [2] 0.136% | max response [3] 8.43% and -3.92% | outcome [12] | outcome [19] | Potency [14] | Potency [15] | Potency [4] | Potency [5] | outcome [20] | Potency [6] | Potency [7] | Potency [8] | Potency [9] | Potency [10] | Potency [11] | Potency [13]

CNc1nccc(-c2cccnc2Oc2cc(C(=O)Nc3cccc(C(F)(F)F)c3)ccc2C)n1
active: Potency [1] 7.31 µM | Potency [12] 18.4 µM
inactive: outcome [3] | Potency [4] | Potency [5] | Potency [6] | Potency [7] | Potency [8] | Potency [13]

CN(C)CC=CC(=O)Nc1cc2c(Nc3ccc(F)c(Cl)c3)ncnc2cc1O[C@H]1CCOC1
active: Potency [1] 3.32 µM | Potency [3] 4.18 µM | Potency [12] 3.72 µM | Potency [4] 14.8 µM | Potency [5] 5.26 µM | Potency [6] 14.8 µM | Potency [7] 14.8 µM
inactive: max response [2] -151%

CS(=O)(=O)N1CCN(Cc2cc3nc(-c4cccc5[nH]ncc45)nc(N4CCOCC4)c3s2)CC1
active: Potency [1] 1.05 µM and 1.64 µM | Potency [2] 29.6 nM | Potency [12] 296 nM and 1.3 µM | Potency [6] 1.32 µM | Potency [11] 3.55 µM | Potency [13] 2.51 µM
inactive: Potency [14] | Potency [16]

CCn1cc(-c2ccnc3[nH]c(-c4cccc(CN(C)C)c4)cc23)c(-c2ccc(NC(=O)N(C)C)cc2)n1
inactive: Potency [8] | Potency [13]
active: Potency [1] 14.8 µM | Potency [2] 89.3 nM | Potency [3] 1.87 µM and 63.2 nM | Potency [12] 3.72 µM and 632 nM | Potency [4] 0.0372 µM | Potency [5] 8.33 µM | Potency [6] 13.2 µM | Potency [7] 0.0469 µM
